Measurements: PubChem BioAssay (Tox21)
Several values for one entry are separate records, joined by “and”; a condition that tells them apart may be missing. Identical values can stand only once. Records with an inconclusive call do not appear. Where a call stands in place of a potency, no number is given. Some compounds were tested as several samples or in several runs, with calls that do not always agree. Activity calls are given as the source filed them. Unless noted, the call rests on the fitted dose curve; in most records, active means well fitted curve in the direction sought with a large enough effect in the repeat runs; inconclusive means weak or mixed curves; inactive means no such curve, though single readings can be large; an effect the other way counts as inactive or inconclusive.

Key:
[1] = target: Retinoic acid receptor RXR-alpha (Homo sapiens) (UniProt P19793); assay: qHTS assay to identify small molecule agonists of the RXR signaling pathway (AID 1159527; calls by dose curve; further: nearly all actives have a fitted effect of over 35% in size; further: potency means the concentration at half of the fitted maximal effect)
Sequence of Retinoic acid receptor RXR-alpha (Homo sapiens) (P19793 whole entry, looked up): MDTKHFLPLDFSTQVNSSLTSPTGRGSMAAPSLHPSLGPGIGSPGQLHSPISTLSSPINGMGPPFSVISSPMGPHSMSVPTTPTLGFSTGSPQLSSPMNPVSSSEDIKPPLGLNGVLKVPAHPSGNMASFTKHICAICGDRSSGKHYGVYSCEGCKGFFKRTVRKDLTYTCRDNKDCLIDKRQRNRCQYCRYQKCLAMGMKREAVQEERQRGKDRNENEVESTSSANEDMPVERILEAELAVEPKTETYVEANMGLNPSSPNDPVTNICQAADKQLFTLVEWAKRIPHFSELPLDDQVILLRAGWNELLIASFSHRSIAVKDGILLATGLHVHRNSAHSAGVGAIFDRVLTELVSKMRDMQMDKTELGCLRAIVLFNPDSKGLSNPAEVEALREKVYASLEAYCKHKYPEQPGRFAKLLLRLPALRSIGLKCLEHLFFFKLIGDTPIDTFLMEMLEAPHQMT
Outline: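 Cells plated at 2,000/well, rested 5 hr at 37 C, pin-dosed with DMSO compound solutions, incubated 16 hr, then loaded with B/G FRET substrate for 2 hr at RT before dual-emission fluorescence reading.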

[2] = qHTS assay to identify small molecule agonists of the RXR signaling pathway - cell viability counter screen (AID 1159529); further: nearly all actives have a fitted effect of over 50% in size; further: potency means the concentration at half of the fitted maximal effect
Outline: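 Steps: seed RXR-alpha-UAS-bla HEK 293T cells in assay medium containing 2% charcoal-stripped FBS; incubate 5 hr; add compounds in DMSO; incubate 16 hr at 37 C; after the bla read, add CellTiter-Glo and read luminescence at 30 min.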

[3] = qHTS assay to identify small molecule antagonists of the retinoid acid receptor (RAR) signaling pathway - cell viability counter screen (AID 1159551); further: nearly all actives have a fitted effect of over 35% in size
Outline: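 In this counter screen, the RARE-luciferase line C3RL4 was exposed for 6 h at 37 C and 5% CO2 to compounds with retinol at 1 uM final. Cellular ATP, read by luminescence, served as the viability measure.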

[4] = qHTS assay to identify small molecule antagonists of the estrogen related receptor (ERR) signaling pathway from Tox21 library - cell viability counter screen (AID 1224834); further: nearly all actives have a fitted effect of over 30% in size
Outline: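 Counter screen run in ERR cells (2,000 cells/well): cells pre-incubated 6 h, then treated with compounds for 17.5 h at 37 C. Fluorescence was read 30 min after CellTiter-Fluor addition.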

[5] = target: Luciferin 4-monooxygenase (Photinus pyralis) (UniProt P08659); assay: qHTS assay to identify small molecule inhibitors of firefly luciferase (AID 1224835); further: nearly all actives have a fitted effect of over 25% in size; further: potency means the concentration at half of the fitted maximal effect
Sequence of Luciferin 4-monooxygenase (Photinus pyralis) (P08659 whole entry, looked up): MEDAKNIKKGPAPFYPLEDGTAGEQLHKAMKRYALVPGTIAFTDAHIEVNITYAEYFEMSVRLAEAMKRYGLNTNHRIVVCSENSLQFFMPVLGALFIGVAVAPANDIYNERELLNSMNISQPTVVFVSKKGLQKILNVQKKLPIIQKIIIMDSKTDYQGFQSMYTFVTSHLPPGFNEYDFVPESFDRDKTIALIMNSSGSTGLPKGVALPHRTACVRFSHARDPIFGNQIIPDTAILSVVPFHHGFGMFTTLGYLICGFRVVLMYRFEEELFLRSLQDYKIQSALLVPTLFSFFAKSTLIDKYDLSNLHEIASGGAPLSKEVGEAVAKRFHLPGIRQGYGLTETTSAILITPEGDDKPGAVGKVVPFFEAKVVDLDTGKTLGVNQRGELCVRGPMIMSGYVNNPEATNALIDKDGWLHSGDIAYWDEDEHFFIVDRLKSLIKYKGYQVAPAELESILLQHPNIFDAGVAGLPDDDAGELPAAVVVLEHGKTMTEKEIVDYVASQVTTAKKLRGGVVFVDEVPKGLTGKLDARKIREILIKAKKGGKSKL
Outline: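 Biochemical qHTS: compounds run as interplate titrations against purified firefly enzyme, with D-luciferin and ATP each at its KM concentration. Light output recorded by CCD imaging.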

[6] = qHTS assay to identify small molecule agonists of the constitutive androstane receptor (CAR) signaling pathway - cell viability counter screen (AID 1224836); further: series mostly up to about 92 µM; nearly all actives have a fitted effect of over 45% in size
Outline: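 Cells were seeded and incubated 4 hrs. Compounds were added across 15 concentrations together with PK11195 at 0.75 uM final. Plates were incubated 23 hrs at 37 C. CellTiter-Fluor was added and fluorescence measured.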

[7] = qHTS assay to identify small molecule antagonists of the constitutive androstane receptor (CAR) signaling pathway - cell viability counter screen (AID 1224837); further: series mostly up to about 92 µM; nearly all actives have a fitted effect of over 45% in size
Outline: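 CITCO at 50 nM final was added alongside compounds (15 concentrations) to double-stable hCAR/CYP2B6-2.2kb HepG2 cells. Following 23 hr at 37 C, cell viability was quantified by CellTiter-Fluor fluorescence intensity.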

[8] = qHTS assay to identify small molecule antagonists of the estrogen related receptor signaling pathway with the pleiotropic PPARgamma coactivator (PGC) from Tox21 10K library - cell viability counter screen (AID 1224840; active means well fitted cell-killing curve with a large enough effect in the repeat runs, not every such curve was filed as active; further: nearly all actives have a fitted effect of over 40% in size)
Outline: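 Readout: fluorescence intensity from CellTiter-Fluor after 30 min at 37 C/5% CO2. Preceded by 17.5 h treatment of PGC/ERR cells with DMSO-dissolved compounds, added 6 h post-seeding.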

[9] = target: Nuclear receptor subfamily 1 group I member 3 (Homo sapiens) (UniProt Q14994); assay: qHTS assay to identify small molecule antagonists of the constitutive androstane receptor (CAR) signaling pathway (AID 1224838); further: nearly all actives have a fitted effect of over 40% in size
Sequence of Nuclear receptor subfamily 1 group I member 3 (Homo sapiens) (Q14994 whole entry, looked up): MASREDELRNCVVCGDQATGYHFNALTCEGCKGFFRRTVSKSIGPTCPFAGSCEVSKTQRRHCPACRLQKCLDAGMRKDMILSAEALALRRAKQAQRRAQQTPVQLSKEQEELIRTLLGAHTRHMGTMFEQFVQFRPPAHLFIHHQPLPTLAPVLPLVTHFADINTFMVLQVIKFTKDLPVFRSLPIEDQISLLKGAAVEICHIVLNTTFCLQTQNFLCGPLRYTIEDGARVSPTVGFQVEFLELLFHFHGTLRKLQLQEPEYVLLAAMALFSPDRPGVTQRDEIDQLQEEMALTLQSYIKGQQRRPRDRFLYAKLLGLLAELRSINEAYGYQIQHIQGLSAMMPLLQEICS
Outline: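 Inhibition of CITCO-driven (50 nM final) CYP2B6 reporter expression is measured in HepG2 cells stably carrying hCAR. Fifteen compound concentrations are applied for 24 h at 37 C, followed by luciferase luminescence.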

[10] = target: Nuclear receptor subfamily 1 group I member 3 (Homo sapiens) (UniProt Q14994); assay: qHTS assay to identify small molecule agonists of the constitutive androstane receptor (CAR) signaling pathway (AID 1224839); further: nearly all actives have a fitted effect of over 15% in size; further: potency means the concentration at half of the fitted maximal effect
Outline: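 Cells were plated and incubated 4 hrs, then dosed with compounds at 15 concentrations. PK11195 was added to 0.75 uM final. After 24 hrs at 37 C, luciferase luminescence was measured.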

[11] = qHTS assay to identify small molecule antagonists of the estrogen related receptor signaling pathway with the pleiotropic PPARgamma coactivator (PGC) from Tox21 10K library (AID 1224841; call rule not given here; further: actives are mostly falling curves and most rising ones were filed inactive; nearly all actives have a fitted effect of over 50% in size; further: potency means the concentration at half of the fitted maximal effect)
Outline: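 One-Glo luminescence, measured after half an hour at room temperature, quantified reporter output of PGC/ERR cells. These had been plated at 2,000 per well, incubated 6 h, dosed with compounds in DMSO, then kept 18 h at 37 C.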

[12] = qHTS assay to identify small molecule agonists of the estrogen related receptor signaling pathway with the pleiotropic PPARgamma coactivator (PGC) from Tox21 10K library (AID 1224842); further: nearly all actives have a fitted effect of over 15% in size; further: potency means the concentration at half of the fitted maximal effect
Outline: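 PGC/ERR reporter cell line, 2,000 cells per well, incubated 6 h at 37 C before 23 nL compound in DMSO was added. After 18 h at 37 C, One-Glo luminescence read following 30 min at room temperature.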

[13] = qHTS assay to identify small molecule antagonists of the retinoic acid receptor (RAR) signaling pathway (AID 1159552; further: nearly all actives have a fitted effect of over 50% in size; further: potency means the concentration at half of the fitted maximal effect)
Outline: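 Retinol at 1 uM final stimulated RARE-luciferase expression in C3RL4 cells exposed to test compounds for 6 hr at 37 C. Reduced luminescence, read 30 min after detection reagent, indicated pathway antagonism.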

[14] = qHTS assay to identify small molecule agonists of the retinoic acid receptor (RAR) signaling pathway (AID 1159553)
Outline: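 In this cell-based screen, 1,000 C3RL4 cells per well were cultured overnight, dosed with test chemicals in DMSO for 6 hr, and assessed for RARE luciferase luminescence.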

[15] = qHTS assay to identify small molecule antagonists of the estrogen related receptor (ERR) signaling pathway - cell viability counter screen (AID 1224818); further: series mostly up to about 46 µM
Outline: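 Viability of ERR cells, CellTiter-Fluor fluorescence; 17.5 h compound exposure at 37 C, DMSO vehicle; 30 min reagent incubation at 37 C/5% CO2.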

[16] = qHTS assay to identify small molecule antagonists of the estrogen related receptor signaling pathway with the pleiotropic PPARgamma coactivator (PGC) cell viability counter screen (AID 1224822; further: series mostly up to about 46 µM)
Outline: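 17.5 h compound treatment of PGC/ERR cells at 37 C; readout CellTiter-Fluor fluorescence; run alongside the PGC/ERR antagonist screen to flag cytotoxic compounds.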

[17] = qHTS assay to identify small molecule antagonists of the estrogen related receptor (ERR) signaling pathway (AID 1224819;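 further: luminescence from an ERR-driven luciferase reporter measured with One-Glo reagent; series mostly up to about 46 µM; nearly all actives have a fitted effect of over 50% in size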)
Outline: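 Seed ERR cells 2,000/well; rest 6 h at 37 C/5% CO2; pin compounds in DMSO; incubate 18 h at 37 C; add One-Glo; wait 30 min at room temperature; measure luminescence.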

[18] = qHTS assay to identify small molecule agonists of the estrogen related receptor (ERR) signaling pathway (AID 1224820)
Outline: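 Following a 6 h settling period, 2,000 ERR cells per well receive DMSO-dissolved compounds by pin tool and incubate 18 h at 37 C; agonist activity is scored from One-Glo luminescence read 30 min post-addition.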

[19] = test system: estrogen-related receptor alpha (ERRalpha) with PGC-1alpha coactivator, human; assay: qHTS assay to identify small molecule antagonists of the estrogen related receptor signaling pathway with the pleiotropic PPARgamma coactivator (PGC) (AID 1224821; calls by dose curve)
Outline: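 Screening used NTP's PGC/ERR cells, dosed via pin tool with compound in DMSO alongside positive and negative controls. After 18 h at 37 C, One-Glo reagent sat 30 min at room temperature before luminescence detection.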

[20] = qHTS assay to identify small molecule agonists of the estrogen related receptor signaling pathway with the pleiotropic PPARgamma coactivator (PGC) (AID 1224823)
Outline: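 In this quantitative high-throughput screen, an 18 h, 37 C treatment of PGC/ERR cells with compounds in DMSO preceded a One-Glo luminescence read taken after 30 min at room temperature.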

| Compound | Potency [1] | Potency [2] | Potency [3] | Potency [4] | Potency [5] | Potency [6] | Potency [7] | Potency [8] | Potency [9] | Potency [10] | Potency [11] | Potency [12] | Potency [13] | Potency [14] | Potency [15] | Potency [16] | Potency [17] | outcome [18] | Potency [19] | outcome [20] |
| --- | --- | --- | --- | --- | --- | --- | --- | --- | --- | --- | --- | --- | --- | --- | --- | --- | --- | --- | --- | --- |
| CC1=CCC(C(C)(C)O)CC1 (configuration not stated) | inactive | inactive | inactive | inactive | inactive | inactive | inactive | inactive | – | – | – | – | – | – | – | – | – | – | – | – |
| CCCCC/C=C/C=C/C=O | inactive | inactive | – | inactive | inactive | inactive | inactive | inactive | inactive | inactive | inactive and 54.5 µM (active) | inactive | – | – | – | – | – | – | – | – |
| c1ccc2c(c1)Oc1ccccc1S2 | inactive | inactive | inactive | inactive | 72.1 µM (active) | inactive | inactive | inactive | inactive | – | – | – | – | – | – | – | – | – | – | – |
| O=CCCCC=O | inactive | inactive | inactive | inactive | inactive | inactive | inactive | inactive | inactive | – | inactive | inactive | – | – | – | – | – | – | – | – |
| CCC(C)c1ccccc1O (configuration not stated) | inactive | inactive | – | inactive | inactive | inactive | inactive | inactive | inactive | inactive | inactive | inactive | inactive | inactive | – | – | – | – | – | – |
| COC(=O)CCC(=O)OC | inactive | inactive | inactive | inactive | inactive | inactive | inactive | inactive | inactive | – | inactive | inactive | – | – | – | – | – | – | – | – |
| COc1c(Cl)c(Cl)c(Cl)c(Cl)c1Cl | inactive | inactive | inactive | inactive | inactive | inactive | inactive | inactive | inactive | – | inactive | inactive | – | – | – | – | – | – | – | – |
| OC[C@H]1O[C@@H]2O[C@H]3[C@H](O)[C@@H](O)[C@@H](O[C@H]4[C@H](O)[C@@H](O)[C@@H](O[C@H]5[C@H](O)[C@@H](O)[C@@H](O[C@H]6[C@H](O)[C@@H](O)[C@@H](O[C@H]7[C@H](O)[C@@H](O)[C@@H](O[C@H]8[C@H](O)[C@@H](O)[C@@H](O[C@H]1[C@H](O)[C@H]2O)O[C@@H]8CO)O[C@@H]7CO)O[C@@H]6CO)O[C@@H]5CO)O[C@@H]4CO)O[C@@H]3CO | inactive | 21.9 µM (active) and inactive | – | inactive | inactive | inactive | inactive | inactive | inactive | inactive | – | – | inactive | inactive | – | – | – | – | – | – |
| C[C@]12CCC(=O)C=C1CC[C@@H]1[C@@H]2C(=O)C[C@@]2(C)[C@H]1CC[C@]2(O)C(=O)CO | inactive | inactive | – | inactive | inactive | inactive | inactive | inactive | inactive | inactive | – | – | inactive | inactive | inactive | inactive | – | – | – | – |
| CC(C(=O)O)c1cccc(C(=O)c2ccccc2)c1 (configuration not stated) | inactive | inactive | – | inactive | – | inactive | inactive | inactive | – | – | inactive | inactive | inactive | inactive | inactive | inactive | inactive | inactive | inactive | inactive |
| COc1ccccc1/C=C/C=O | inactive | inactive | inactive | – | inactive | inactive | inactive | inactive | – | – | – | – | – | – | – | – | – | – | – | – |
| CC(CCC(=O)O)(c1ccc(O)cc1)c1ccc(O)cc1 | inactive | inactive | – | inactive | inactive | inactive | inactive | inactive | inactive | – | inactive | inactive | inactive | inactive | – | – | – | – | – | – |
| Oc1ccc(O)cc1 | inactive | inactive | – | inactive | inactive | inactive | inactive | inactive | inactive | 30.5 µM (active) and 34.4 µM (active) | – | – | 17.1 µM (active) and 24.3 µM (active) and 10.6 µM (active) | inactive | inactive | inactive | – | – | – | – |
| CCOCCOCCO | inactive | inactive | inactive | inactive | inactive | inactive | inactive | inactive | – | – | inactive | inactive | – | – | – | – | – | – | – | – |
| O=Cc1ccccc1O | inactive | inactive | – | inactive | inactive | inactive | inactive | inactive | inactive | – | – | – | inactive | inactive | – | – | – | – | – | – |
| CC(C)OB(OC(C)C)OC(C)C | inactive | inactive | inactive | inactive | inactive | inactive | inactive | inactive | inactive | – | inactive | inactive | – | – | – | – | – | – | – | – |
| COc1ccc(OC)c(C(O)CNC(=O)CN)c1 (configuration not stated) | inactive | inactive | – | inactive | inactive | inactive | inactive | inactive | inactive | inactive | inactive | inactive | inactive | inactive | – | – | – | – | – | – |
| OCCO | inactive | inactive | – | inactive | inactive | inactive | inactive | inactive | inactive | inactive | – | – | inactive | inactive | – | – | – | – | – | – |
| CC1=CC2C3CC(C=C3C)C2C1 (configuration not stated) | inactive | inactive | – | inactive | inactive | inactive | inactive | inactive | inactive | inactive | inactive | inactive | – | – | – | – | – | – | – | – |
| Nc1ncnc2nc[nH]c12 | inactive | inactive | – | inactive | inactive | inactive | inactive | inactive | inactive | inactive | inactive | 54.5 µM (active) | inactive | inactive | – | – | – | – | – | – |
| Cc1cccc(C(=O)O)c1 | 27.5 µM (active) | inactive | – | inactive | inactive | inactive | inactive | inactive | inactive | – | inactive | inactive | inactive | inactive | – | – | – | – | – | – |
